A short description of experiment [1]: CCTE_Harrill_HTTr_Apoptosis_MCF7: CCTE's 6-hour Apoptosis Assessment for the High-Throughput Transcriptomics (HTTr) Platform, in MCF-7 cells cultured in DMEM + 10% fetal bovine serum, Harrill Lab (AID 2284011). The method in brief: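 Read-out: CellEvent Caspase 3/7 Green signal by high content imaging, gain-of-signal indicating apoptosis. MCF-7 cells, DMEM + 10% FBS, eight-point dilution series, 6 h exposure. Curves fitted bidirectionally relative to DMSO negative control.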

Experiment [2] in a line: CCTE_Shafer_MEA_acute_burst_number: CCTE's Neural Acute Assay for Single-Electrode Bursts, Shafer Lab (AID 2284013). The method in brief:
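Rat cortical cultures, DIV 13/15; 40 min baseline, then 40 min with compound 0.03-40 uM, 37 C. Spikes: 300-5000 Hz band-pass, threshold 8x rms noise. Readout = % change in single-electrode bursts vs baseline, loss-of-signal fit.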

Experiment [3] is described as follows: CCTE_Shafer_MEA_acute_burst_duration_mean: CCTE's Neural Acute Assay for Mean Burst Duration, Shafer Lab (AID 2284014).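 Also: hits are decreases in mean burst duration relative to DMSO controls.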 Put shortly:
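Primary rat cortical neurons on 16-electrode MEA wells, treated on DIV 13 or 15 with compound (0.03-40 uM; ≥3 wells each). 40-min baseline and 40-min exposure recordings at 37 C; percent change in mean burst duration per well versus DMSO.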

A short description of experiment [4]: CCTE_Shafer_MEA_acute_per_burst_spike_number_mean: CCTE's Neural Acute Assay for Average Number of Spikes Per Burst, Shafer Lab (AID 2284015).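 Also: hits are decreases in mean spikes per burst versus baseline.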 The method in brief: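 Primary rat cortical neurons on 48-well MEA plates, treated on DIV 13 or 15 at 0.03-40 uM. Spontaneous activity recorded 40 min before and 40 min after compound at 37 C; percent change in mean spikes per single-electrode burst per well, fitted in the loss direction versus DMSO.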

Experiment [5] is described as follows: CCTE_Shafer_MEA_acute_interburst_interval_mean: CCTE's Neural Acute Assay for Mean Interburst Interval, Shafer Lab (AID 2284016).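 Also: percent change of mean interburst interval versus each well's own pre-dose baseline; curves fitted for decrease in interburst interval relative to DMSO.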 Put shortly: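 Primary rat cortical neurons on 16-electrode MEA wells were recorded 40 min at baseline on DIV 13 or 15, then 40 min after compound (0.03-40 uM), at 37 C. Value is percent change in mean interburst interval per well, DMSO as negative control.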

Experiment [6] in a line: CCTE_Shafer_MEA_acute_burst_percentage_std: CCTE's Neural Acute Assay for Standard Deviation of Burst Percentage, Shafer Lab (AID 2284018).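 Also: fitted in the negative direction so actives lower burst percentage SD.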 The method in brief:
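Primary rat cortical neurons on 16-electrode MEA wells were recorded 40 min at baseline (DIV 13 or 15), then 40 min after compound (0.03-40 uM), at 37 C. Well value is SD across electrodes of spikes-in-bursts/total spikes; endpoint is percent change, DMSO-referenced.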

The nature of experiment [7]: CCTE_Shafer_MEA_acute_per_network_burst_spike_number_mean: CCTE's Neural Acute Assay for Average Number of Spikes in a Network Burst, Shafer Lab (AID 2284019). Put shortly:
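Primary rat cortical neurons on 16-electrode MEA wells, DIV 13 or 15, 37 C; 40-min baseline then 40-min recording with compound (0.03-40 uM). Spikes per network burst (total spikes/number of bursts) expressed as percent change from baseline, DMSO reference.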

The nature of experiment [8]: CCTE_Shafer_MEA_acute_per_network_burst_spike_number_std: CCTE's Neural Acute Assay for Standard Deviation of Number of Spikes in a Network Burst, Shafer Lab (AID 2284020).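 Also: fitted for decrease in spike-number SD versus DMSO so actives lower it.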 The method in brief:
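Primary rat cortical neurons on 48-well MEAs (16 electrodes/well) recorded at DIV 13 or 15: 40-min baseline, then 40 min with compound (0.03-40 uM), 37 C. Value is percent change in SD of spikes per network burst, relative to DMSO.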

The nature of experiment [9]: CCTE_Shafer_MEA_acute_per_network_burst_electrodes_number_mean: CCTE's Neural Acute Assay for Mean Number of Electrodes in a Network Burst, Shafer Lab (AID 2284021).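 Also: curves fitted for decreases only so hits reduce electrodes per burst.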 Put shortly: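 Readout: % change in mean electrodes active per network burst, post- vs pre-treatment, each well. Spikes detected at 8x rms noise after 300-5000 Hz band-pass; rat cortical cultures, DIV 13/15, compounds 0.03-40 uM, DMSO baseline.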

A short description of experiment [10]: CCTE_Harrill_HTTr_CellCount_MCF7: CCTE's Cell Proliferation Assessment for the High-Throughput Transcriptomics (HTTr) Platform, Harrill Lab (AID 2284012; active = hit-call score of the fitted dose curve at least 0.9, where 1 is the maximum;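 also: count of Hoechst-stained nuclei per well by high-content imaging in MCF-7 cells; cells exposed to compound for six hours; intended direction is loss of nuclei count meaning fewer cells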). The method in brief:
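Chemicals in eight-point dilution series are added to MCF-7 cells for six hours, nuclei are stained with Hoechst and imaged, and per-well nuclei counts are fitted in both directions relative to DMSO controls.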

By AC50 is commonly meant the concentration giving half of the maximal activity seen.

Several values for one entry are separate records, joined by “and”; a condition that tells them apart may be missing. Identical values can stand only once. Records with an inconclusive call do not appear. Some compounds were tested as several samples or in several runs, with calls that do not always agree. Activity calls are given as the source filed them. The calls were made as follows, unless noted: active = hit-call score of the fitted dose curve at least 0.9, where 1 is the maximum; inactive = score below 0.9.

Regarding `Cc1cc(N=Nc2ccccc2C)ccc1N`, the result in experiment [1], in experiment [2], in experiment [3], in [5], in [7] and in experiment [8] was inactive. In addition, the outcome in experiment [9] was inactive. Moreover, the results for the AC50 in experiment [4] and in [6] were 20 µM (active) and 28.9 µM (active), respectively.

On to `CCN(CC)N=O`, for which the outcome in experiment [1], in experiment [10], in experiment [2], in experiment [3], in [4] and in experiment [5] was inactive. The outcome in experiment [6], in experiment [7], in [8] and in [9] was inactive.

Take `C[C@]12C=CC3=C4CCC(=O)C=C4CC[C@H]3[C@@H]1CC[C@@H]2O`: the result in experiment [1] and in experiment [10] was inactive.

`[Cl-].[Cl-].[Hg+2]`: the result in experiment [1], in [10], in [2], in experiment [4], in [5] and in experiment [6] was inactive. In addition, the compound was classed as inactive in experiment [7] and in experiment [8]. Moreover, the half-maximal activity concentration (AC50) in experiment [3] was 29.8 µM (active); in [9], 24.6 µM (active).

Turning to `Nc1cc(Cl)cc(C(=O)O)c1Cl`, the outcome in [1] and in experiment [10] was inactive.

As for `O=Cc1ccco1`, the compound was called inactive in experiment [3], in [4], in [5], in experiment [6], in [7] and in experiment [8]. Also, in [9], the outcome was inactive.

Consider `CCN(CC)CCO`, for which the result in experiment [1], in experiment [10], in experiment [2], in [3], in experiment [4] and in experiment [5] was inactive. Moreover, the result in [6], in experiment [7], in [8] and in experiment [9] was inactive.

As for `OCCOCCO`, the result in experiment [1] and in experiment [10] was inactive.

`c1ccc(NNc2ccccc2)cc1`: the result in experiment [1], in experiment [10], in experiment [2], in [3], in experiment [5] and in experiment [6] was inactive. The call in [7], in [8] and in [9] was inactive. In addition, the AC50 in [4] is 20 µM (active).

Turning to `c1ccc(N=Nc2ccccc2)cc1`, the result in experiment [1], in experiment [10], in experiment [2], in experiment [3], in [4] and in [7] was inactive. Also, the compound was classed as inactive in experiment [8] and in experiment [9]. Besides, the half-maximal activity concentration (AC50) was 34.6 µM (active) in experiment [5] and 36.2 µM (active) in [6].

With `CCC[CH2][Sn]([Cl])([CH2]CCC)[CH2]CCC`, the AC50 in experiment [1] is 10.9 µM (active); in [10], 17.2 µM (active); in [2], 40 nM (active) and 66.5 nM (active); in [3], 0.347 µM (active); in experiment [4] it was 198 nM (active) and 150 nM (active); in experiment [5], 0.382 µM (active). Besides, the AC50 in experiment [6] is 7.27 µM (active); in experiment [8], 0.239 µM (active); in experiment [9], 0.992 µM (active). For the same compound, the outcome in experiment [3], in experiment [5], in experiment [6], in [7], in [8] and in [9] was inactive.

These data come from PubChem BioAssay (EPA / NIEHS).
